Among the data in ChEMBL document CHEMBL4513216, “Probing the Open Global Health Chemical Diversity Library for Multistage-Active Starting Points for Next-Generation Antimalarials” (ACS Infect Dis, 2020) are INHIBITION values, retold here.

In all, about 69,000 compounds went through this assay and about 8,600 (12%) showed an effect of 50% or more. The sample as a whole holds a higher share of strong results than the screen did.

The assay deals with Plasmodium berghei. Kind of assay: Screen against P. berghei liver stage (PbLuc), transformed with Luciferase, at 10uM. The class given is functional, HepG2. The note with it: tested at 10 uM.
For the compound `Cc1nccn1-c1ccc(CNC(=O)c2ccc[nH]2)cn1`, the INHIBITION is listed as 10.5%.

As for `CN(C(=O)CCc1ccncc1)C1CCCN(CCc2ccccc2)C1` (stereo unspecified), the INHIBITION was determined as -8.07%.

Turning to `CC(C)(C)c1nnc(CN2CCOC(Cn3cncn3)C2)o1` (stereo unspecified), the INHIBITION is on record as 40.3%.

For the compound `Cn1cccc1C(=O)N1C[C@@H]2CC[C@H]1CN(Cc1cscn1)C2`, the INHIBITION is -9.39%.

On to `CCCc1cncnc1N1CCCC2(CCC(=O)N(C3CCCC3)C2)C1` (stereo unspecified), for which the INHIBITION came to 32.4%.

Consider `CNc1cccc(C2CCCN(C(=O)c3cscn3)C2)n1` (stereo unspecified), for which the INHIBITION was 51.5%.

As for `Cc1c(C(=O)N2CCCC(n3nnc4cc(F)ccc43)C2)cnn1C` (stereo unspecified), the INHIBITION stood at 2.71%.

Turning to `CC(C)NC1CCCc2nc(-c3ccccc3)ncc21` (stereo unspecified), the INHIBITION is reported as -36.3%.

Turning to `c1ccc(CN2CCCC3(CCN(Cc4cccs4)C3)C2)nc1` (stereo unspecified), the INHIBITION was determined as 21.1%.

As for `COc1cccc(C(=O)NCc2ccccc2S(=O)(=O)N(C)C)c1`, the INHIBITION amounted to 45.2%.

As for `CC(C)c1cc(Br)ccc1NC(=O)NCC(O)CO` (stereo unspecified), the INHIBITION stood at 25.4%.

Regarding `COCCN1CCC(NCc2ccc(C#N)cc2)C1` (stereo unspecified), the INHIBITION worked out at 57.4%.

In the case of `COc1cccc(-c2noc(C3CCN(Cc4ccccc4F)C3)n2)c1` (stereo unspecified), the INHIBITION is reported as 84.2%.

`CN(C)C(=O)N1Cc2ncn(C)c2C(COCC2CCOCC2)C1` (stereo unspecified): the INHIBITION is 6.6%.

As to `Cc1cc(C)nc(NCc2cc3n(n2)CCCN(C(=O)C2CCC2)C3)n1`, the INHIBITION is reported as 13.3%.

Consider `Cc1nc(N(C)C)cc(C2(C)CCCNC2)n1` (stereo unspecified), for which the INHIBITION was 8.42%.

With `Cc1c(Cn2c(=O)cnc3ccccc32)cnn1C`, the INHIBITION is 34%.

Consider `CO[C@@H]1CCN(c2nnc(C)s2)C[C@@H]1Cc1cccc(C)c1`, for which the INHIBITION worked out at 2.41%.

As for `Cc1ccsc1CN(CCCO)Cc1nc2ccccc2[nH]1`, the INHIBITION was 23.2%.

For `CCOC(=O)CNC(=O)NCc1cc(C)n(-c2ccc(OC)cc2)c1C`, the INHIBITION is 21.7%.

Take `CCOc1ccc(C(=O)NCCCNc2ncccn2)cc1`: the INHIBITION turned out to be 41.5%.

For the compound `CC(CNC(=O)c1cnccn1)Oc1ccc(F)cc1` (stereo unspecified), the INHIBITION came to 69.9%.

Regarding `Cc1csc2c(N3CCC(Cn4cc(C(C)(C)O)nn4)CC3)ncnc12`, the INHIBITION is 79.3%.

For `CSCC(=O)N(C)Cc1ccccc1`, the INHIBITION was found to be 47.4%.

As to `C=C(C)CN1CCN(Cc2cnc(OC)nc2)CC1`, the INHIBITION was 25.6%.

For the compound `Cc1cc(C)c(CNC(=O)NC2COc3ccccc3C2)c(=O)[nH]1` (stereo unspecified), the INHIBITION was 10.6%.

Turning to `Cc1ccc(CNC2CCCc3c2cnn3Cc2ccccc2)s1` (stereo unspecified), the INHIBITION was found to be 60.9%.

Regarding `COc1ncccc1CNCc1c(C)nn(C)c1N1CCOCC1`, the INHIBITION was -10.1%.

Take `N#CC1(NC(=O)COc2cc(Cl)cc(Cl)c2)CCSC1` (stereo unspecified): the INHIBITION is recorded as 38.5%.

In the case of `Cc1nc(C)n(C2CCCN(C(=O)c3csnn3)C2)n1` (stereo unspecified), the INHIBITION is 11.6%.

As to `Cc1ccccc1OCCN(C)Cc1noc(CC(C)C)n1`, the INHIBITION is recorded as 33.7%.

For `Cc1cnn(CCNCC(=O)NCc2ccccc2)c1`, the INHIBITION is recorded as 18.4%.

As to `CCO[C@@H]1C[C@H]2CN(S(=O)(=O)c3cccs3)CCN2C1`, the INHIBITION came to 57.1%.

Take `CNCC(=O)N1CCCC(c2nccnc2Oc2cccc(F)c2)C1` (stereo unspecified): the INHIBITION is 49.5%.

For the compound `CCc1c(C)nc2cc(C3CCN(Cc4ccc(F)cc4)C3)nn2c1O` (stereo unspecified), the INHIBITION was determined as 66.5%.

For `C[C@H]1C[C@@H]2CCN(Cc3ccco3)C[C@H]2O1`, the INHIBITION turned out to be 46.2%.

Consider `CCc1ccc(C(=O)N2CC[C@H](Oc3cccnc3C)[C@@H](O)CC2)cc1`, for which the INHIBITION was found to be 78.2%.

In the case of `Cc1cc2nc(C(C)C)cc(NCC(c3ccccn3)N(C)C)n2n1` (stereo unspecified), the INHIBITION was found to be 28%.

`NS(=O)(=O)NCc1cc(-c2ccc(C(F)(F)F)cc2)n[nH]1`: the INHIBITION is 57.5%.

In the case of `Cc1cccc(C)c1OCC(=O)NS(=O)(=O)c1c(C)noc1C`, the INHIBITION is reported as -55.8%.

In the case of `Cn1ccnc1CN1CCCN(C(=O)c2ccc3cc[nH]c3c2)CC1`, the INHIBITION is given as 55.2%.

As for `O=C(Cc1ccc2c(c1)OCC2)Nc1nc(C(F)(F)F)n[nH]1`, the INHIBITION is recorded as 28.6%.

As for `Cc1noc(NC(=O)c2ccc(C)c(F)c2)n1`, the INHIBITION is on record as 59%.

Regarding `Cc1ccc(CN2CCC[C@]3(C(=O)O)CN(c4ncccn4)C[C@@H]3C2)o1`, the INHIBITION was 15.9%.

In the case of `CCCc1cc(C(=O)N(C)Cc2cccc3ncccc23)n(C)n1`, the INHIBITION is 46.8%.

Consider `COc1ccc(NC(=O)COc2nn(C)c3nc(C)cc(C)c23)cn1`, for which the INHIBITION is 22.8%.

`CCN(CC)C(=O)C1CCN(C(=O)Nc2cccnc2OC)CC1`: the INHIBITION turned out to be 22.6%.

For `Cc1ccc2oc(C(=O)N3CCCC(n4nc(C)nc4C)C3)cc2n1` (stereo unspecified), the INHIBITION worked out at -2.95%.

On to `CN(C)C(=O)CN1CCOCC2(C1)CN(c1ncc(F)cn1)CCO2` (stereo unspecified), for which the INHIBITION is recorded as 10.6%.

With `Cc1cc(C)c2c(OCC(=O)N(C)CC(=O)NC(C)C)nn(C)c2n1`, the INHIBITION worked out at -0.275%.

Turning to `CNC(=O)c1cn2cc(-c3ccccc3Cl)n(CC3CC3)c(=O)c2n1`, the INHIBITION amounted to 33.3%.

`CC(C)=CCN1C(=O)[C@@H]2CC[C@H]1CN(c1ncccc1C(N)=O)C2`: the INHIBITION is recorded as 49.7%.

As for `CNc1nc(N2CCN(CC=C(C)C)C(CCO)C2)nc2c1CCC2` (stereo unspecified), the INHIBITION worked out at 68.6%.

For `Cc1cnn(CC(C)NCc2cc(=O)n3cc(C)ccc3n2)c1` (stereo unspecified), the INHIBITION worked out at -16.1%.

With `Cc1ccsc1-c1nccn1C1CC(=O)N(C(C)C)C1` (stereo unspecified), the INHIBITION amounted to 35.8%.

As for `CC(C)N(CC(=O)O)Cc1cccc(Br)c1`, the INHIBITION amounted to 13.2%.

Turning to `CN(C)c1nc2c(c(N(C)C)n1)CCN(C(=O)CN1CCC(O)CC1)C2`, the INHIBITION is 56.1%.

Take `CCN1CCCC(C)(C(=O)NCc2nccn2Cc2ccccc2)C1` (stereo unspecified): the INHIBITION is recorded as 47.2%.

With `Cc1csc(N2CCN(Cc3ccccn3)CC2)n1`, the INHIBITION is given as 34.2%.

For `COc1ccccc1CCN1CCCC(CN(C)Cc2ccc(C)o2)C1` (stereo unspecified), the INHIBITION is 22%.

Consider `CCn1ncc2c1CN(C(=O)Cc1cccs1)CC2COC` (stereo unspecified), for which the INHIBITION is listed as -27.9%.

Regarding `COc1ccccc1N1CCC(CNCc2cccc(O)c2)C1` (stereo unspecified), the INHIBITION stood at 37.5%.

Regarding `CCNC(=O)CCC(=O)N1CCC(Oc2cc(C)ccc2C)CC1`, the INHIBITION is recorded as 14.9%.

In the case of `Cc1ncc2c(n1)CN(CCCOc1ccc(C#N)cc1)CC2`, the INHIBITION came to 19.2%.

In the case of `O=C(N1CCCC1)N1CCOCC2(C1)CN(c1ccccc1)C(=O)CO2` (stereo unspecified), the INHIBITION is -1.36%.

For `Cn1ccnc1CN1CCCN(C(=O)c2ccc(Cl)o2)CC1`, the INHIBITION was found to be 29.1%.

As for `Cc1noc(NC(=O)c2ccc(OC(F)(F)F)cc2)n1`, the INHIBITION amounted to 87.6%.

On to `CCN(CCn1cccn1)C(=O)CN1C(=O)OC[C@@H]1c1ccccc1`, for which the INHIBITION turned out to be 9.63%.

For `CC(C)CCNC(=O)Cc1cnc(-n2cccc2)s1`, the INHIBITION turned out to be 37.4%.

Turning to `O=C(c1cccnc1N1CCOCC1)N1CCCC(n2cncn2)C1` (stereo unspecified), the INHIBITION is 36.1%.

With `c1ccc(N2CCC3(COCCN(c4ncccn4)C3)C2)nc1` (stereo unspecified), the INHIBITION was determined as 38.5%.
